These results are taken from PMC11006913.

Substitutions are numbered along the chain they refer to.

The target in the first assay is T1, SIX6 (Homo sapiens, UniProt O95475 114-200, T139Q).
T1 sequence: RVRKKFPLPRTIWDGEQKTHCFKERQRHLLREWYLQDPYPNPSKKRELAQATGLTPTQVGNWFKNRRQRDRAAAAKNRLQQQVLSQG
Put plainly: PBM; 200 nM protein, PBS. The note with it: dsDNA, one strand shown.
Turning to CACGCCCC, the binding signal is 9.14 upbm affinity estimate (log intensity, higher = more binding, comparable within an allelic series).
The same measure, in the same setting: to AGGTGCCC belongs 8.92 upbm affinity estimate (log intensity, higher = more binding, comparable within an allelic series).
The same measure, in the same setting: to CCGTCGCC belongs 9.02 upbm affinity estimate (log intensity, higher = more binding, comparable within an allelic series); to GCAGCTGC, 9.1 upbm affinity estimate (log intensity, higher = more binding, comparable within an allelic series); to CCCTGATC, 10.4 upbm affinity estimate (log intensity, higher = more binding, comparable within an allelic series).
Same read-out and setting: as for CCAGGGGC, the figure is 8.83 upbm affinity estimate (log intensity, higher = more binding, comparable within an allelic series); as for AGACTATC, 10.4 upbm affinity estimate (log intensity, higher = more binding, comparable within an allelic series).
On to GGGGCCCC, for which the binding signal is 9.06 upbm affinity estimate (log intensity, higher = more binding, comparable within an allelic series).
With CGCACCGC, the binding signal is 9.17 upbm affinity estimate (log intensity, higher = more binding, comparable within an allelic series).
For ACGCAACG, the binding signal is 9.17 upbm affinity estimate (log intensity, higher = more binding, comparable within an allelic series).
For CTGCTGGC, the binding signal is 8.84 upbm affinity estimate (log intensity, higher = more binding, comparable within an allelic series).

In the next assay the target is CRX (Homo sapiens, UniProt O43186 26-111, E42D). Put plainly: PBM; 200 nM protein, PBS. As to conditions: dsDNA, one strand shown.
Chain of CRX (O43186 26-111 E42D): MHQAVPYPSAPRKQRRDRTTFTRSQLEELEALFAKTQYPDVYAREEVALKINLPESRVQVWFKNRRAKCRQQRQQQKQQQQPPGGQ
Turning to CCCGACCC, the binding signal was 8.12 upbm affinity estimate (log intensity, higher = more binding, comparable within an allelic series).
Turning to CACGCCCC, the binding signal is 8.24 upbm affinity estimate (log intensity, higher = more binding, comparable within an allelic series).
As for ACAGATTA, the binding signal was 12.7 upbm affinity estimate (log intensity, higher = more binding, comparable within an allelic series).
Still for that read-out and setting: as for AGGTGCCC, the figure is 8.38 upbm affinity estimate (log intensity, higher = more binding, comparable within an allelic series).
On the same count and under the same terms, to ACCAGCCC belongs 8.32 upbm affinity estimate (log intensity, higher = more binding, comparable within an allelic series); to GACGCGTC, 8.54 upbm affinity estimate (log intensity, higher = more binding, comparable within an allelic series); to CCGTCGCC, 8.26 upbm affinity estimate (log intensity, higher = more binding, comparable within an allelic series).
The same measure, in the same setting: to GGGGCTCA belongs 9.8 upbm affinity estimate (log intensity, higher = more binding, comparable within an allelic series); to GCAGCTGC, 8.55 upbm affinity estimate (log intensity, higher = more binding, comparable within an allelic series); to GCCCGGGC, 8.04 upbm affinity estimate (log intensity, higher = more binding, comparable within an allelic series).
Take AGATTAGC: the binding signal was 13.1 upbm affinity estimate (log intensity, higher = more binding, comparable within an allelic series).
Still for that read-out and setting: to CAGATTAG belongs 13.1 upbm affinity estimate (log intensity, higher = more binding, comparable within an allelic series); to AGGGGACC, 8.22 upbm affinity estimate (log intensity, higher = more binding, comparable within an allelic series).
On the same count and under the same terms, as for CCCTGATC, the figure is 10 upbm affinity estimate (log intensity, higher = more binding, comparable within an allelic series).
Regarding GGATTACA, the binding signal was 13 upbm affinity estimate (log intensity, higher = more binding, comparable within an allelic series).
The same measure, in the same setting: as for CCAGGGGC, the figure is 7.94 upbm affinity estimate (log intensity, higher = more binding, comparable within an allelic series); as for GAGGTACC, 8.18 upbm affinity estimate (log intensity, higher = more binding, comparable within an allelic series).
Same read-out and setting: to GGGGACCC belongs 8.31 upbm affinity estimate (log intensity, higher = more binding, comparable within an allelic series).
On the same count and under the same terms, as for CCCGTCCC, the figure is 8.37 upbm affinity estimate (log intensity, higher = more binding, comparable within an allelic series); as for ATATTAAT, 11.5 upbm affinity estimate (log intensity, higher = more binding, comparable within an allelic series); as for GATTAATA, 12.7 upbm affinity estimate (log intensity, higher = more binding, comparable within an allelic series).
For the sequence ATAATCTG, the binding signal was 13 upbm affinity estimate (log intensity, higher = more binding, comparable within an allelic series).
With CAGATTAA, the binding signal was 13.1 upbm affinity estimate (log intensity, higher = more binding, comparable within an allelic series).
Still for that read-out and setting: to ATTTATGG belongs 9.96 upbm affinity estimate (log intensity, higher = more binding, comparable within an allelic series); to TGCGATAA, 10.5 upbm affinity estimate (log intensity, higher = more binding, comparable within an allelic series); to AGACTATC, 9.51 upbm affinity estimate (log intensity, higher = more binding, comparable within an allelic series).
Same read-out and setting: as for TAATCTGA, the figure is 12.8 upbm affinity estimate (log intensity, higher = more binding, comparable within an allelic series); as for GGGGCCCC, 8.69 upbm affinity estimate (log intensity, higher = more binding, comparable within an allelic series).
Same read-out and setting: to CGCACCGC belongs 8.2 upbm affinity estimate (log intensity, higher = more binding, comparable within an allelic series); to GCAGATTA, 13 upbm affinity estimate (log intensity, higher = more binding, comparable within an allelic series).
With CCCCTGGA, the binding signal is 8.46 upbm affinity estimate (log intensity, higher = more binding, comparable within an allelic series).
On to ACTAATCG, for which the binding signal is 11.9 upbm affinity estimate (log intensity, higher = more binding, comparable within an allelic series).
Consider ATTATCTC, for which the binding signal is 11.5 upbm affinity estimate (log intensity, higher = more binding, comparable within an allelic series).
ACGCAACG: the binding signal was 8.41 upbm affinity estimate (log intensity, higher = more binding, comparable within an allelic series).
Consider CTGGGGCA, for which the binding signal was 8.24 upbm affinity estimate (log intensity, higher = more binding, comparable within an allelic series).
Still for that read-out and setting: as for CTGCTGGC, the figure is 8.3 upbm affinity estimate (log intensity, higher = more binding, comparable within an allelic series).
The same measure, in the same setting: as for GTGGATTA, the figure is 13.3 upbm affinity estimate (log intensity, higher = more binding, comparable within an allelic series).
On the same count and under the same terms, as for CCAGATTA, the figure is 13 upbm affinity estimate (log intensity, higher = more binding, comparable within an allelic series).

The target of the next assay is HOXC9 (Homo sapiens, UniProt P31274 178-260). Put plainly: PBM; 200 nM protein, PBS. The note with it: dsDNA, one strand shown.
Chain of HOXC9 (Homo sapiens, UniProt P31274 178-260) (P31274 178-260): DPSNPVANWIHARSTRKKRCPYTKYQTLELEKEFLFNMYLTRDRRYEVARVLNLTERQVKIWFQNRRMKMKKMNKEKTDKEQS
Consider ACCAGCCC, for which the binding signal was 9.8 upbm affinity estimate (log intensity, higher = more binding, comparable within an allelic series).
Still for that read-out and setting: to GACGCGTC belongs 9.79 upbm affinity estimate (log intensity, higher = more binding, comparable within an allelic series).
The same measure, in the same setting: to AGGGGACC belongs 9.69 upbm affinity estimate (log intensity, higher = more binding, comparable within an allelic series); to GGGGACCC, 9.5 upbm affinity estimate (log intensity, higher = more binding, comparable within an allelic series); to ATATTAAT, 12.5 upbm affinity estimate (log intensity, higher = more binding, comparable within an allelic series).
Regarding ATTTATGG, the binding signal was 12.9 upbm affinity estimate (log intensity, higher = more binding, comparable within an allelic series).
Take ATTATCTC: the binding signal was 11.4 upbm affinity estimate (log intensity, higher = more binding, comparable within an allelic series).

For the next assay, the target named is ALX3 (Homo sapiens, UniProt O95076 139-225, N203Q). The assay is described as follows: PBM; 200 nM protein, PBS. As to conditions: dsDNA, one strand shown.
Chain of ALX3 (O95076 139-225 N203Q): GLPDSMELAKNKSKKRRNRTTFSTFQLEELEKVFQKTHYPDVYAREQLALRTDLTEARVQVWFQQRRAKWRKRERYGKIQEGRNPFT
As for GCAGCTGC, the binding signal is 7.82 upbm affinity estimate (log intensity, higher = more binding, comparable within an allelic series).
On the same count and under the same terms, to CCAGGGGC belongs 7.67 upbm affinity estimate (log intensity, higher = more binding, comparable within an allelic series); to ATATTAAT, 8.63 upbm affinity estimate (log intensity, higher = more binding, comparable within an allelic series).

The target of a further assay is T2, SIX6 (Homo sapiens, UniProt O95475 114-200, T165A).
T2 sequence: T1 sequence with Q26T, T52A
The assay is described as follows: PBM; 200 nM protein, PBS. As to conditions: dsDNA, one strand shown.
With CACGCCCC, the binding signal was 9.17 upbm affinity estimate (log intensity, higher = more binding, comparable within an allelic series).
Same read-out and setting: to AGGTGCCC belongs 8.85 upbm affinity estimate (log intensity, higher = more binding, comparable within an allelic series).
For the sequence CCGTCGCC, the binding signal is 8.74 upbm affinity estimate (log intensity, higher = more binding, comparable within an allelic series).
On the same count and under the same terms, as for GCAGCTGC, the figure is 9.05 upbm affinity estimate (log intensity, higher = more binding, comparable within an allelic series); as for CCAGGGGC, 8.82 upbm affinity estimate (log intensity, higher = more binding, comparable within an allelic series); as for AGACTATC, 10.1 upbm affinity estimate (log intensity, higher = more binding, comparable within an allelic series).
The same measure, in the same setting: as for GGGGCCCC, the figure is 9.03 upbm affinity estimate (log intensity, higher = more binding, comparable within an allelic series); as for CGCACCGC, 8.98 upbm affinity estimate (log intensity, higher = more binding, comparable within an allelic series).
Still for that read-out and setting: to ACGCAACG belongs 9.14 upbm affinity estimate (log intensity, higher = more binding, comparable within an allelic series); to CTGCTGGC, 8.81 upbm affinity estimate (log intensity, higher = more binding, comparable within an allelic series).

The next assay has as its target PITX2 (Homo sapiens, UniProt Q99697 72-157). Put plainly: PBM; 200 nM protein, PBS. As to conditions: dsDNA, one strand shown.
In the case of GCCCGGGC, the binding signal is 8.05 upbm affinity estimate (log intensity, higher = more binding, comparable within an allelic series).
As to AGATTAGC, the binding signal is 12.5 upbm affinity estimate (log intensity, higher = more binding, comparable within an allelic series).
For the sequence CAGATTAG, the binding signal was 12.3 upbm affinity estimate (log intensity, higher = more binding, comparable within an allelic series).
For the sequence GGATTACA, the binding signal was 12.8 upbm affinity estimate (log intensity, higher = more binding, comparable within an allelic series).
Same read-out and setting: to GGGGACCC belongs 7.78 upbm affinity estimate (log intensity, higher = more binding, comparable within an allelic series); to CAGATTAA, 12.5 upbm affinity estimate (log intensity, higher = more binding, comparable within an allelic series); to GCAGATTA, 12.3 upbm affinity estimate (log intensity, higher = more binding, comparable within an allelic series).
As to GTGGATTA, the binding signal is 13.2 upbm affinity estimate (log intensity, higher = more binding, comparable within an allelic series).

In another assay the target is HOXC9 (Homo sapiens, UniProt P31274 178-260, R193K). Put plainly: PBM; 200 nM protein, PBS. The note with it: dsDNA, one strand shown.
Chain of HOXC9 (Homo sapiens, UniProt P31274 178-260, R193K) (P31274 178-260 R193K): as the sequence (P31274 178-260) above, with R16K counted along it
On to ACCAGCCC, for which the binding signal is 9.71 upbm affinity estimate (log intensity, higher = more binding, comparable within an allelic series).
Turning to GACGCGTC, the binding signal is 9.46 upbm affinity estimate (log intensity, higher = more binding, comparable within an allelic series).
The same measure, in the same setting: as for AGGGGACC, the figure is 9.54 upbm affinity estimate (log intensity, higher = more binding, comparable within an allelic series); as for GGGGACCC, 9.41 upbm affinity estimate (log intensity, higher = more binding, comparable within an allelic series).
On the same count and under the same terms, to ATATTAAT belongs 12.5 upbm affinity estimate (log intensity, higher = more binding, comparable within an allelic series); to ATTTATGG, 12.8 upbm affinity estimate (log intensity, higher = more binding, comparable within an allelic series); to ATTATCTC, 11.4 upbm affinity estimate (log intensity, higher = more binding, comparable within an allelic series).
